Results on 12 compounds are retold here after PubChem BioAssay (NCATS).

SMILES strings stand for the structures. Inconclusive results are not listed. Active and inactive are the calls of the source. Unless noted, the call rests on the fitted dose curve; in most records, active means well fitted curve in the direction sought with a large enough effect; inconclusive means small, poorly fitted or top-dose-only effect, or another doubt; inactive means no such curve, though single readings can be large; an effect the other way counts as inactive or inconclusive.

Test [1] in a line: Quantitative High-Throughput drug screen in 47 multiple myeloma cell lines against the NCATS MIPE library collection: OPM2_DSMZ cell viability assay (AID 1919872). Further: nearly all actives have a fitted effect of over 30% in size. Further: potency means the concentration at half of the fitted maximal effect. In outline:
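Luminescent ATP measurement with CellTiter-Glo gives viability, scaled between DMSO-only wells (100%) and media-only wells (0%). Cells, 500 per well, faced library compounds for 48 hours at 37C.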

Test [2] is described as follows: Quantitative High-Throughput drug screen in 47 multiple myeloma cell lines against the NCATS MIPE library collection: KMS11_JCRBsus cell viability assay (AID 1919873). Further: nearly all actives have a fitted effect of over 50% in size. Further: potency means the concentration at half of the fitted maximal effect. Summed up:
(§1)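 ATP-based CellTiter-Glo luminescence after 48 h drug exposure (37 °C, 5% CO2) of 500 myeloma cells per well. DMSO-only wells set 100% viability, media-only wells 0%; MIPE 4.0 library added by pin tool.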

Test [3] can be described thus: qHTS profiling for inhibitors of Plasmodium falciparum proliferation (AID 504749).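 Further: 0% = DMSO vehicle and full inhibition = artemisinin control; nearly all actives have a fitted effect of over 60% in size.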 The note with it: P. falciparum in erythrocytes, SYBR Green DNA, 72 h, at 28.7 µM (top of the series). Summed up:
(§2)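 SYBR Green fluorescence of parasite DNA, read after lysis and overnight dark incubation, measured growth over 72 h in erythrocyte culture at 0.3% parasitemia and 2.5% hematocrit. Data normalised to DMSO and 0.29 uM artemisinin, with plate-drift correction.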

Another test has as its system 3D7. The description is as above. The following applies: P. falciparum in erythrocytes, SYBR Green DNA, 72 h; series mostly up to 28.7 µM. In outline:
as §2

The next test concerns 7G8. The test is described as above. The note with it: P. falciparum in erythrocytes, SYBR Green DNA, 72 h; series mostly up to 28.7 µM. Summed up: as §2
The test system of another test is AA1029. The test is described as above. The note with it: P. falciparum in erythrocytes, SYBR Green DNA, 72 h; series mostly up to 28.7 µM. Summed up:
as §2

Test [4] can be described thus: Quantitative High-Throughput drug screen in 47 multiple myeloma cell lines against the NCATS MIPE library collection: KMS28BM_JCRB cell viability assay (AID 1919874). Further: nearly all actives have a fitted effect of over 35% in size. Further: potency means the concentration at half of the fitted maximal effect. Summed up:
as §1

A short description of test [5]: qHTS for identification of novel therapeutic agents for treatment of microphthalmiaassociated transcription factor (MiT) renal cell carcinoma (RCC) (AID 1963991). The following applies: CellTiter-Glo, 48 h, stronger effect = lower value. In outline: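 Three TFE3-fusion RCC cell lines (UOK109, UOK124, UOK145), 500 cells/well, were exposed to the 1912-compound MIPE 4.0 library for 48 hours at 37 C. Viability was read by CellTiter-Glo luminescence, normalised to DMSO (100%) and empty wells (0%), with 11-concentration curve fits.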

For test [6], the target named is Cytochrome P450 3A4 (Homo sapiens) (UniProt P08684). Briefly: qHTS for inhibitors of CYP3A4 against the NCATS DSHEA and TCM libraries (AID 1919971).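 Further: on the % scale 0 is the no-effect control and ±100 the full control effect; inhibition lowers luminescence from luciferin made by CYP3A4.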 Summed up: (§3)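 Concentration-response screening with isoform-matched pro-luciferin substrates. The CYP reaction was initiated by NADPH regenerating solution and ran 30-45 min in darkness at room temperature.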
Sequence of Cytochrome P450 3A4 (Homo sapiens) (P08684 whole entry, looked up, canonical isoform): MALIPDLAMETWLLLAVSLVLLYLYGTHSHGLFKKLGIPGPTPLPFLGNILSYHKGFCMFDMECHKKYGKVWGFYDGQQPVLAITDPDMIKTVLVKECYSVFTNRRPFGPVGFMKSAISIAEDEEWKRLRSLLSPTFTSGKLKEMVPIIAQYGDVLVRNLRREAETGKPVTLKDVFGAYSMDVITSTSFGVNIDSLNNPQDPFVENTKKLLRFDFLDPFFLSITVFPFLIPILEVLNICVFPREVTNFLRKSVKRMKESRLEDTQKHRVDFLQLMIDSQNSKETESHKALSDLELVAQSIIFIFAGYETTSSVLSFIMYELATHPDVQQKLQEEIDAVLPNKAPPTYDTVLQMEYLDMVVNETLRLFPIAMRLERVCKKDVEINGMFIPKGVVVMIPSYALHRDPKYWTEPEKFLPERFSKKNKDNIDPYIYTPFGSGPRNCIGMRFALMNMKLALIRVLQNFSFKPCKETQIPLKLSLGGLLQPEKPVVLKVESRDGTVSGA
The target in test [7] is Cytochrome P450 2C19 (Homo sapiens) (UniProt P33261). Briefly: qHTS for inhibitors of CYP2C19 against the NCATS DSHEA and TCM libraries (AID 1919974).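 Further: luminescence from luciferin released by CYP2C19 oxidation of a pro-luciferin substrate; on the % scale 0 is the no-effect control and ±100 the full control effect.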 Summed up:
as §3

A short description of test [8]: KB-3-1 P-gp reporter qHTS against the NCATS DSHEA and TCM libraries (AID 1919975). Further: 0% is about no effect. In outline: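 CellTiter-Glo luminescence viability readout; KB-3-1 parental cells, 500/well, attached ~4 h, then compound for ~72 h, 37C, 5% CO2. Bortezomib intraplate control.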
A short description of test [9]: Dual reporter qHTS for agonist of Pregnane X Receptor (hPXR) against the NCATS DSHEA and TCM libraries: Fluorescence readout (AID 1920058). Further: 0% is about no effect. Summed up: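 Cells were plated at 2000 per well and allowed to attach for 5 h. Test substances were pinned in and incubated roughly 24 h. CellTiter-Fluor was then added and fluorescence measured after 1 h.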
Test [10] deals with Nuclear receptor subfamily 1 group I member 2 (Homo sapiens) (UniProt O75469). Briefly: Dual reporter qHTS for agonist of Pregnane X Receptor (hPXR) against the NCATS DSHEA and TCM libraries: Luminescence readout (AID 1920059). Further: 0% is about no effect. In outline: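 Luminescent PXR reporter read (ONE-Glo) after a CellTiter-Fluor viability read, following 24 h, 37C treatment of HepG2 cells stably carrying hPXR-Luc.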
Sequence of Nuclear receptor subfamily 1 group I member 2 (Homo sapiens) (O75469 whole entry, looked up): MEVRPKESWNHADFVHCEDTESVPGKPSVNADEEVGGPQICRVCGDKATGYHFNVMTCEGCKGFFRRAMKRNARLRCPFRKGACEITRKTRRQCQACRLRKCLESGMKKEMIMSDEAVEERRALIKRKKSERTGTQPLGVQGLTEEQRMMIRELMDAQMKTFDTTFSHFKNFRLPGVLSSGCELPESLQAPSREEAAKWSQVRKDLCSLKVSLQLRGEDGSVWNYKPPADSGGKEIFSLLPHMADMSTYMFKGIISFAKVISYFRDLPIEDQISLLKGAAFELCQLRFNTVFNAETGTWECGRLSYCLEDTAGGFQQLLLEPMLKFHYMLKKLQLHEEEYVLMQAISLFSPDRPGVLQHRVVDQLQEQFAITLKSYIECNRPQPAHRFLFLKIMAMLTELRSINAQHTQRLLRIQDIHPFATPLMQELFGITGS

Test [11] has the same target. Briefly: Dual reporter qHTS for antagonist of Pregnane X Receptor (hPXR) against the NCATS DSHEA and TCM libraries: Luminescence Readout (AID 1920060).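 Further: HepG2 cells carrying hPXR luciferase reporter stimulated with rifampicin at 2 µM; 0% is about no effect.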 Summed up: (§4)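 Antagonist mode: rifampicin 2 uM final co-added with compounds to hPXR-LucHepG2 cells for 24 h at 37C. Viability by CellTiter-Fluor, Ex/Em 405/540 nm, 1 h; reporter by ONE-Glo luminescence.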
A short description of test [12]: Dual reporter qHTS for antagonist of Pregnane X Receptor (hPXR) against the NCATS DSHEA and TCM libraries: Fluorescence Readout (AID 1920061). Further: 0% is about no effect. Summed up: as §4
A short description of test [13]: qHTS drug screen for cell cycle checkpoint inhibitors in PARPi-resistant BRCA-mutant ovarian cancer cell lines. (AID 1963452; calls by dose curve). The following applies: PEO1/OlaR viability, CellTiter-Glo luminescence, 96 h, stronger effect = lower value. In outline:
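PEO1, PEO4 and PEO1/OlaR ovarian cancer cells, 600 per well, exposed 96 h at 37C to a dilution series. Viability read by CellTiter-Glo luminescence, normalized to DMSO and empty wells; activity summarized as Z-AUC.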

[14] abbreviates: TFE3-RCC UOK109 viability, measured here: UOK109 Z-AUC.
The mark [15] stands for this setting: TFE3-RCC viability, measured here: UOK124 Z-AUC.
Setting [16] is: TFE3-RCC viability, measured here: UOK145 Z-AUC.

Sequence of Cytochrome P450 2C19 (Homo sapiens) (P33261 whole entry, looked up): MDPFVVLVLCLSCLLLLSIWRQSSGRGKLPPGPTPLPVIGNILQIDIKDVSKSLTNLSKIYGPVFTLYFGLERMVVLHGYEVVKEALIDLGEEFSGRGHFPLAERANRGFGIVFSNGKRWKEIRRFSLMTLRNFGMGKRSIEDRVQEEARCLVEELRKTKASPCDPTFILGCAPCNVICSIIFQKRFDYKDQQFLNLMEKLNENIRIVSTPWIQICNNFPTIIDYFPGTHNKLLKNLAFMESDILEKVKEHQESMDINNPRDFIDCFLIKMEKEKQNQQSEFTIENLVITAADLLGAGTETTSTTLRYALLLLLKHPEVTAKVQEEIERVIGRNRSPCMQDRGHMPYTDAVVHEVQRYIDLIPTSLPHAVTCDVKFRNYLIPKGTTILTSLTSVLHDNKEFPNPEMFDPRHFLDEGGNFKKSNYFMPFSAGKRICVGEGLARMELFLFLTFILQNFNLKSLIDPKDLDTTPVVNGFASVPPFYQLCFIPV

Regarding `S=P(N1CC1)(N1CC1)N1CC1`, the Potency result (in test [1]; in test [2]; with 3D7; in the test on 7G8; in the test with AA1029) was “inactive” in each case. The figures for the activity, negative = inhibition in [3] (parasite line A) and in test [3] (parasite line B) were -0.685% (inactive) and -0.221% (inactive), respectively.
`CC(C)OC(=O)C(C(=O)OC(C)C)=C1SC=CS1`: the Potency entry (in test [1]; in [2]; with 3D7; in the test on 7G8; with AA1029) was “inactive” in each case. In addition, the activity, negative = inhibition in test [3] (parasite line A) is 2.72% (inactive); in [3] (parasite line B) it was 16.3% (inactive).
As to `CN1CCN(c2c(F)cc3c(=O)c(C(=O)O)cn(CCF)c3c2F)CC1`, the Potency result (in test [1]; in [4]; in the test on 3D7; with 7G8; in the test on AA1029) was “inactive” in each case. For the same compound, the z-score in test [5] (setting [14]) is 1.29; in test [5] (setting [15]), -0.24; in test [5] (setting [16]), 0.785. Moreover, the activity, negative = inhibition was 1.69% (inactive) in test [3] (parasite line A) and 7.79% (inactive) in [3] (parasite line B).
As to `COc1ccccc1OCC(O)COC(N)=O` (stereo not given), the Potency result in test [1] is “inactive”. Also, the z-score in test [5] (setting [14]) was 0.0196; in test [5] (setting [15]), 0.974; in test [5] (setting [16]) it was 0.377.
In the case of `CC(=O)[C@H]1CC[C@H]2[C@@H]3CCC4=CC(=O)CC[C@]4(C)[C@H]3CC[C@]12C`, the Potency in [2] is 18.7 µM (active); in test [4], 16.6 µM (active).
For `O=C(O)c1cccnc1`, the Potency result in test [1], in test [7] and in [8] was “inactive” each time. The outcome in test [6], in [9], in [10], in test [11] and in test [12] was inactive. Further, the z-score in test [5] (setting [14]) amounted to 0.704; in test [5] (setting [15]), 0.528; in test [5] (setting [16]), 0.253.
For `N[C@@H](C(=O)N[C@@H]1C(=O)N2C(C(=O)O)=C(Cl)CS[C@H]12)c1ccccc1`, the Potency result (in [1]; in the test with 3D7; in the test with 7G8; with AA1029) was “inactive” in each case. For the same compound, the z-score in [5] (setting [14]) came out at 1.18; in [5] (setting [15]), 0.137; in [5] (setting [16]) it was 0.843. In addition, the activity, negative = inhibition in [3] (parasite line A) is 10% (inactive); in test [3] (parasite line B), -2.02% (inactive).
Turning to `CC(C(=O)O)c1ccc2c(c1)CC(=O)c1ccccc1S2` (stereo not given), the Potency entry in test [1] was “inactive”. Further, the Z-AUC in test [13] is 1.18 (inactive); in test [13] (measured here: PEO1 parental Z-AUC), 0.703; in test [13] (measured here: PEO4 Z-AUC) it was 0.789.
With `COc1cccc(N(C)C(=S)Oc2ccc3c(c2)CCCC3)n1`, the Potency result (in [1]; in the test on AA1029) was “inactive” in each case. In [2], the Potency is 29.6 µM (active). The z-score in [5] (setting [14]) is 0.559; in test [5] (setting [15]) it was 0.578; in test [5] (setting [16]), 1.67. In addition, the activity, negative = inhibition in test [3] (parasite line A) was -29.5% (inactive); in test [3] (parasite line B) it was -22.3% (inactive).
Turning to `Cc1onc(-c2ccccc2Cl)c1C(=O)N[C@@H]1C(=O)N2[C@@H]1SC(C)(C)[C@@H]2C(=O)O`, the Potency entry in [1] and in [2] was “inactive” in each case. Also, the z-score in test [5] (setting [14]) worked out at 1.22; in test [5] (setting [15]), 0.834; in test [5] (setting [16]) it was 1.69.
On to `Cc1ncc([N+](=O)[O-])n1CCO`, for which the Potency result (in test [1]; in test [4]; with 3D7; in the test with 7G8; in the test on AA1029) was “inactive” throughout. Besides, the activity, negative = inhibition was -7.64% (inactive) in [3] (parasite line A) and 6.06% (inactive) in test [3] (parasite line B).
With `COc1nc(N)nc2c1ncn2[C@@H]1O[C@H](CO)[C@@H](O)[C@@H]1O`, in test [1], the Potency is 0.469 µM (active). Besides, the Potency entry (in [2]; in the test on 3D7; in the test on AA1029) was “inactive” throughout. Besides, the activity, negative = inhibition is -5.23% (inactive) in test [3] (parasite line A) and -4.98% (inactive) in test [3] (parasite line B).
